Where “and” joins values, the source holds several entries; their conditions need not be identical. Equal values may be shown once. Out of some 310,000 compounds screened, about 1,200 (0.39%) were called active. No rule for the calls is given here. Only a sample is shown. Entries with a potency or affinity are not part of this list.
Each molecule was assayed against Large T antigen (Simian virus 40) (UniProt P03070) (assay: TAg ATPase/helicase activity blockers – biochemical (AID 1903)). Conditions: SV40 large T antigen ATPase/helicase inhibition assay; at 20 µM; active compounds read high.
Sequence of Large T antigen (Simian virus 40) (P03070 whole entry, looked up): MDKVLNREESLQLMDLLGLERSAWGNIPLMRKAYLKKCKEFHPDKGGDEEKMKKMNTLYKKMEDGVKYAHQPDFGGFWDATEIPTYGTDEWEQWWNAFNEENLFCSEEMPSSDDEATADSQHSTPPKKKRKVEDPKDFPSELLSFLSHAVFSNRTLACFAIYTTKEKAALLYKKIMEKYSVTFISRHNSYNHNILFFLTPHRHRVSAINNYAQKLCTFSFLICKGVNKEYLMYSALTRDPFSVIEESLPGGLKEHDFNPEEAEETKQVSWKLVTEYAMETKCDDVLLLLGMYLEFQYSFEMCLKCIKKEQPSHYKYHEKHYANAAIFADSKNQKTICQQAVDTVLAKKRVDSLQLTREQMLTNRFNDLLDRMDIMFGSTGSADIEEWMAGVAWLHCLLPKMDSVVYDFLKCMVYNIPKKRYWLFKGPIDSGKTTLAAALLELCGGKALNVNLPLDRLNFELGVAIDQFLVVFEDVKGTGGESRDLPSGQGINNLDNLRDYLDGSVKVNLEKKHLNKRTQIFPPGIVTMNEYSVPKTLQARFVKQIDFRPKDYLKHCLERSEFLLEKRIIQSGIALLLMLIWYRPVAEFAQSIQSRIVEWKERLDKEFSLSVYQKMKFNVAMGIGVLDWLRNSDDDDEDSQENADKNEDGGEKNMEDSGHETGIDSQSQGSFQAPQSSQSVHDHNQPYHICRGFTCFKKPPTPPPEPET

inhibition, inactive:
C/C(=C1/SC(N2CCOCC2)=NC1=O)c1ccc(Br)cc1 -0.65%, CC1CCCCC1NC(=O)C1CCN(S(=O)(=O)c2cccc3nonc23)CC1 (centres undefined) 6.27%, COc1ccc(OC)c(/C=N/NC(=O)CC2C(=O)NN=C2C)c1 (centres undefined) 8.18%, COc1ccc(/C=N\NC(=O)C2=NNC(=O)C2C)cc1 (centres undefined) 21.2%, COc1cc(OC)c(OC)cc1/C=N/NC(=O)CC1C(=O)NN=C1C (centres undefined) 8.13%, CC1C(=O)NN=C1C(=O)N/N=C/c1cccs1 (centres undefined) 30%, CCCCC(CCCCl)C(=O)Nc1ccccc1 (centres undefined) 0.43%, CCN1CCCC1CNC(=O)COc1cc(=O)n(C)c2ccccc12 (centres undefined) -0.09%, CC(=O)C[C@H]1c2ccccc2S(=O)(=O)N1C1CCCC1 3.17%, CC(C)CCN1CCN(Cc2cccc3cccnc23)CC1CCO (centres undefined) -6.36%, CCN1CCN(C(=O)c2ccc(OCC(=O)Nc3ccc(F)cc3)c(OC)c2)CC1 4.11%, O=C1c2ccccc2CN1c1ccccc1 5.42%, COc1ccc(N2Cc3ccccc3C2=O)cc1 2.48%, CCN(Cc1ccccc1)S(=O)(=O)c1ccc(OC)c2ncccc12 11.3%, COc1cc(-c2noc(CCC(=O)NC3CCCCC3)n2)cc(OC)c1OC 25.3%, CN(C)c1ccc(Cl)cc1N 1.86%, COc1ccc(C(=O)c2ccc(OC)c(N)c2)cc1N 8.57%, O=C(CCS(=O)(=O)c1ccc(F)cc1)N1CCN(c2ccccc2)CC1 18.3%, CC(=C/c1ccc(C(C)C)cc1)/C=N/NC(=O)Cn1nc(C)cc1C 2.16%, CC(=O)Nc1sc(NC(=O)c2ccccc2)nc1-c1cccs1 6.41%, Nc1nc(-c2cccs2)c(CC(=O)O)s1 23.1%, O=[N+]([O-])c1cccc(C2(O)COc3ccccc3O2)c1 (centres undefined) 6.64%, CCn1c(COc2ccccc2)nnc1SCC(=O)NC1CCCCC1 8.87%, O=c1cc(CN2CCN(c3ccccc3)CC2)nc2scc(-c3ccccc3)n12 3.32%, CCOC(=O)C1CCN(Cc2cc(=O)n3c(-c4ccccc4)csc3n2)CC1 2.57%, Cc1ccc(N(C(=O)CNC(=O)c2ccco2)C(C(=O)NCC2CCCO2)c2ccccc2)c(C)c1 (centres undefined) 18.4%, CCN(CC)S(=O)(=O)c1ccc(Nc2nc3ccccc3n3nnnc23)cc1 -2.08%, N#CC1=C(S)N(c2ccccc2)C(c2ccc(-c3cccc(Cl)c3)o2)NC1=O (centres undefined) 34.4%, N#CC1=C(S)N(c2ccccc2)C(c2ccc(-c3cc(Cl)ccc3Cl)o2)NC1=O (centres undefined) 33.3%, Cc1cccc(N(CC(=O)N2CCCC2)S(C)(=O)=O)c1 7.43%, CSc1ccccc1NC(=O)CN(C)Cc1cccc(Cl)c1 8.82%, COc1ccc(N/C(C)=C/C(=O)c2ccccc2)cc1 9.38%, COc1ccc(C(=O)/C=C(\C)Nc2ccc3c(c2)OCO3)cc1 5.13%, CCCc1nc(C(C)(C)O)c(C(=O)O)n1Cc1ccc(-c2ccccc2-c2nn[nH]n2)cc1 -1.62% and 6.85%, Cc1c(/C=N/NC(=O)c2cccs2)c2ccccc2n1Cc1ccccc1Cl 14.4%, CN(Cc1ccccc1F)C(=O)c1sccc1-c1ccccc1 20%, CC(C)CNC(=O)NC1(C(F)(F)F)Oc2ccccc2O1 3.66%, CCOC(=O)Cc1csc(NC(=O)NC2(C(F)(F)F)Oc3ccccc3O2)n1 31.1%, O=C(Nc1ccc2c(c1)CCCN2C(=O)c1cccs1)c1c(F)cccc1Cl 13.1%, CCC(=S)/C=C1\Sc2ccc3ccccc3c2N1CCCS(=O)(=O)O 18.3%, Cc1c2ccccc2cc[n+]1CCCS(=O)(=O)[O-] 7.97%, COC(=O)[C@@H](NC(=O)NCc1ccccc1F)C(C)C -2.59%, COc1ccc(C(=O)N2CCN(S(=O)(=O)c3cc(Cl)ccc3OC)CC2)cc1 5.04%, Cc1nn(C)c(C)c1NC(=O)CSc1nc(-c2ccccc2Cl)nc2c1cnn2-c1ccccc1 8.57%, COc1cc(/C=N/NC(=O)/C(=C/c2ccccc2)CCO)ccc1O 29.2%, COc1ccc(/C=N/NC(=O)/C(=C/c2ccccc2)CCO)cc1 2.79%, O=C(COc1ccc(N2CC(C(=O)O)CC2=O)cc1)Nc1cccc(C(F)(F)F)c1 (centres undefined) -0.75%, COc1cc(/C=N\NC(=O)CNC(=O)C(c2ccccc2)c2ccccc2)ccc1O 33.5%, COc1ccc(/C=N/NC(=O)CNc2n[nH]c(=O)[nH]c2=O)cc1OC 0.71%, CCOc1cc(/C=N/NC(=O)COc2nc(C)cc(COC)c2C#N)ccc1O 25.5%, CCOc1cc(/C=N/NC(=O)C(=O)N2CCCC2)ccc1O 29.3%, COc1ccc(/C=N/NC(=O)CCc2n[nH]c(=O)[nH]c2=O)cc1OC 9.55%, COc1ccc(/C=N/NC(=O)CCc2ccccc2)cc1O 29.5%, Cc1cccc(N2CCN(S(=O)(=O)c3ccc4c(c3)CC(C)N4C(=O)C3CC3)CC2)c1C (centres undefined) 4.4%, Cc1cc(OCC(=O)NC2CC2)c2c(C)c(C)c(=O)oc2c1 20.6%, O=C(CN1CCOCC1)Nc1cccc(C(F)(F)F)c1 16.1%, COc1cc(Cl)c(C)cc1NC(=O)CCCn1c(=O)oc2ccccc21 4.1%, O=C(CN1CCOCC1)NNC(=S)Nc1ccccc1 4.41%, CN(CC(=O)Nc1cccc(F)c1)C(=O)c1cccc(S(=O)(=O)N2CCN(c3ccccc3)CC2)c1 6.82%, O=[N+]([O-])C1=C(Nc2cccc3ccccc23)CS(=O)(=O)C1 0.61%, Cc1ccc(NC2=C([N+](=O)[O-])CS(=O)(=O)C2)cc1 2.4%, O=C1N/C(=C\c2ccsc2)C(=O)N1Cc1ccc(F)cc1 5.82%, Cc1ccc(/C=C2/NC(=O)N(Cc3ccc(Br)cc3)C2=O)o1 9.48%, O=C1/C(=C\c2cccnc2)SC(=S)N1c1ccc(F)cc1 9.19%, O=C1N/C(=C/c2ccc(N3CCOCC3)cc2)C(=O)N1Cc1ccc(F)cc1 3.08%, O=C1/C(=C/c2cccnc2)SC(=S)N1c1ccc(F)cc1 21.6%, COc1ccc(CN2C(=O)c3ccccc3C2=O)cc1 5.14%, Cc1ccc(/C=C2/NC(=O)N(Cc3ccccc3)C2=O)o1 9.41%, COC(=O)C1=C(C)N(Cc2ccc(OC)cc2)C(=O)/C1=C\c1ccco1 10.5%, COc1cccc(C(=O)COc2ccc(NC(=O)c3cccs3)cc2)c1 -1.46%, Cc1nn(-c2ccccc2)c(N)c1N=Nc1ccc(Cl)cc1 5.29%, CC(=O)NCCCc1nc2ccccc2n1Cc1cc(C)ccc1C 2.29%, O=C(CCCN1C(=O)/C(=C\c2ccccc2)SC1=S)Nc1ccc(O)cc1C(=O)O 11.7%, O=C(CN1C(=O)/C(=C/c2ccccc2Cl)SC1=S)NC1CCS(=O)(=O)C1 (centres undefined) 14.6%, O=C(CCN1C(=O)/C(=C/c2cccs2)SC1=S)Nc1ccc(C(=O)O)c(O)c1 35%, O=C(CN1C(=O)/C(=C/c2ccccc2)SC1=S)NC1CCS(=O)(=O)C1 (centres undefined) 15.6%, O=C(CCCN1C(=O)/C(=C/c2ccccc2)SC1=S)Nc1ccc(C(=O)O)c(O)c1 11.4%, COc1ccccc1/C=C1\SC(=S)N(CCC(=O)Nc2ccc(C(=O)O)c(O)c2)C1=O 22.1%, O=C(CCCN1C(=O)/C(=C\c2ccco2)SC1=S)Nc1ccc(O)cc1C(=O)O 83.1%, O=C(CN1C(=O)S/C(=C\c2cccs2)C1=O)Nc1ccc(C(=O)O)c(O)c1 13.4%, COC(=O)COc1ccc2occ(C(C)=O)c2c1 -0.85%, COC(=O)c1[nH]c2ccc(F)cc2c1NC(=O)Nc1ccc(OC)cc1 11.4%, CN1CCN(C(=O)CSc2nnc(COc3ccccc3)o2)CC1 6.15%, Cc1ccc2oc3nc(C)c(C(=O)Nc4cccc(C(F)(F)F)c4)cc3c(=O)c2c1 2.24%, Clc1ccc(/C=N/N2CCCCC2)cc1 5.46%, Cc1cc(NC(=O)C(=O)c2c(C)[nH]c3ccccc23)no1 3.99%, CCOc1ccc2nc(NC(=O)CC3Oc4ccccc4NC3=O)sc2c1 (centres undefined) 7.51%, O=C(COC(=O)c1ccccc1SCC(=O)N1CCCC1)NC1CCCCC1 7.38%, CC1(C)CC(=O)C/C(=N/NC(=O)COc2ccc3ccccc3c2Br)C1 8.99%, C/C(CC(=O)Nc1ccc2c(c1)OCCO2)=N\NC(=O)Cc1ccccc1 9.69%, O=C(CCCN1C(=O)/C(=C\c2ccco2)SC1=S)Nc1ccc2ccccc2c1 18.2%, CC(C(=O)Nc1ccc(O)cc1C(=O)O)N1C(=O)/C(=C\c2cccs2)SC1=S (centres undefined) 38.1%, CCN(C(=O)C(C)N1C(=O)/C(=C/c2ccco2)SC1=S)C1CCS(=O)(=O)C1 (centres undefined) 33.8%, O=C(CCCN1C(=O)/C(=C/c2cccs2)SC1=S)Nc1ccc(O)c(C(=O)O)c1 29.5%
